Shown are actives, neighbours in structure and some others; about 6% of the full set was active somewhere.
D1 ag = agonists of human D1 dopamine receptor | P21728 | HEK293 T-REx D1 cells, calcium flux, agonist mode | activation, % at 2 µM | 360,000 tested, 1% active | AID 504660; in the data active means activation above about 30%; further: 0% is about no effect
Target sequence (P21728 whole entry, looked up): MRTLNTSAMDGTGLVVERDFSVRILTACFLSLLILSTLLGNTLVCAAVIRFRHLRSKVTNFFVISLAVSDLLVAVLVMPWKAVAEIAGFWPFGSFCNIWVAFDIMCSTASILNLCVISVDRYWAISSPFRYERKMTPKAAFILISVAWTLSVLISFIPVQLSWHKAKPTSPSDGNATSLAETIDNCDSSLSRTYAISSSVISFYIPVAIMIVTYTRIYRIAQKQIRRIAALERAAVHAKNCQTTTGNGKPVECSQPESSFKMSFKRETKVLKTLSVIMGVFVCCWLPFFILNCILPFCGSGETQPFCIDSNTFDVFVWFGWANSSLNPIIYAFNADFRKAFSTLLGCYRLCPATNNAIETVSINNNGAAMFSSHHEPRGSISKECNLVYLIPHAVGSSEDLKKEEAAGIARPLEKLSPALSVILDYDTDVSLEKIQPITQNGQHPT
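Agonism was scored from calcium flux recorded over 180 s (1 read/s) after pintool compound addition, following a 10-cycle baseline. Cells were inducible force-coupled HEK293 TREx D1, plated overnight at 30 C and loaded with no-wash calcium dye.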
D1 PAM = human D1 dopamine receptor positive modulation | HEK293 TREx D1 cells, calcium flux, dopamine EC20 potentiation | potentiation, % at 10 µM | 360,000 tested, 0.036% active; in the data active means potentiation above about 30%; further: 0% is about no effect
DRD3 antagonist = D3 dopamine receptor (human) antagonism. D3R cells, DiscoveRx beta-arrestin luminescence, antagonist mode; hits give low values. P35462. max response, negative = inhibition, %. 360,000 tested, 2.5% active; in the data active means max response below about -50%; inconclusive means no clear call, values can overlap the other calls; further: on the % scale 0 is the no-effect control and ±100 the full control effect
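Cells expressing the human receptor were seeded at 1500 cells/well, incubated overnight at 37 degrees C in 5% CO2, then exposed to library compounds with dopamine controls for 90 minutes at 37 degrees C before luminescent detection.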
D3 ag = activates the human D3 dopamine receptor | P35462 | D3R DiscoveRx beta-arrestin cells, luminescence, 90 min | max activation, % | 410,000 tested, 0.58% active | AID 652048; in the data active means max activation above about 30%; further: 0% is about no effect
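Cells at 1500/well, incubated overnight, then treated with pinned compounds (dopamine as control) for 90 min at 37 degrees C. DiscoveRx reagent added for 30 - 60 minutes at room temperature; luminescence read.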
D1 antagonist = human D1 dopamine receptor antagonism; HEK293 TREx D1 cells, calcium flux, dopamine EC80; hits give low values; activity change, negative = inhibition, % at 10 µM; 360,000 tested, 3.2% active; in the data active means activity change below about -30%; further: on the % scale 0 is the no-effect control and ±100 the full control effect
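Calcium flux readout: force-coupled, inducible Hek293 Trex D1 line, cells induced overnight at 30 C with tetracycline, dye-loaded 30–90 min at RT. Antagonism scored against EC80 dopamine challenge given 180 s after compound.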
* hit, by the source's call; ? = inconclusive; . = no result given; ! = a repeat was not active.

SMILES	D1 ag	D1 PAM	DRD3 antagonist	D3 ag	D1 antagonist
CCOC(=O)[C@]12Cc3c(cc(OC)c(OC)c3OC)[C@H]1N(CCC(=O)OC)C(=O)c1ccccc12	.	.	0.0	-11.1	.
CCN1CCN(C(=O)COc2ccc(S(=O)(=O)N3CCOCC3)cc2Cl)CC1	0.0	-0.8	1.6	-22.9	6.3
Cc1cc2c(C(F)(F)F)cc(=O)oc2c2c1NCCC2	112.8*	3.6	10.4	3.1	-9.3
COP(=S)(OC)Oc1ccc(S(N)(=O)=O)cc1	.	.	.	3.9	.
COc1cccc(CN2CC=C(c3ccc(F)cc3)CC2)c1	0.1	-5.6	-77.5*	-26.2	-2.9
ClC1=C(Cl)C2(Cl)C(CBr)CC1(Cl)C2(Cl)Cl (configuration not stated)	.	.	.	-11.6	.
COP(=S)(OC)Oc1cc(Cl)c(Cl)cc1Cl	.	.	.	8.8	.
Cc1cccc(-n2c(O)c(/C=C/C=Nc3ccccc3)c(=O)[nH]c2=O)c1	34.5*	2.2	-23.8	-5.9	-1.5
C=C1C(=O)OC2CC3(C)OC3CCC(C)=CC(OC(C)=O)C12 (configuration not stated)	.	.	-51.9*	-9.9	.
COC(=O)c1ccc(N2C(=O)CC(N3CCC(n4c(=O)[nH]c5ccccc54)CC3)C2=O)cc1 (configuration not stated)	2.6	-3.6	-21.2	-1.1	-19.6
CCOC(=O)[C@]12Cc3cc(Cl)ccc3[C@H]1N(C1CCCCC1)C(=O)c1ccccc12	.	.	-79.7*	-9.5	.
CCCCCc1nc2ccccc2c(=O)n1-c1ccc(C)cc1	0.3	2.7	.	4.7	7.6
CCCCn1c(O)c(C(CC)=NCCCN(C)C)c(=O)[nH]c1=O	4.3	-4.8	-64.1*	-5.4	-2.5
CC1(C)S[C@@H]2[C@H](N)C(=O)N2[C@H]1C(=O)O	.	.	.	4.5	.
CN1CCC(c2c[nH]c3ccc(O)cc23)CC1	.	.	?	-0.6	.
CC(=O)[C@H]1CC[C@H]2[C@@H]3CC[C@H]4C[C@](C)(O)CC[C@]4(C)[C@H]3CC[C@]12C	.	.	.	2.1	.
CN1C(=O)C(=Cc2ccc(N3CCOCC3)o2)C(=O)N(C)C1=O	45.2*	-2.5	13.1	-3.1	14.8
CN(CCOc1ccc(C=C2C(=O)NC(=O)NC2=O)cc1)c1ccccn1	6.0	-3.0	?	-0.9	25.1
CC1CCCC(C)N1/N=C/c1c[nH]c2ccc(Br)cc12 (configuration not stated)	9.8	-9.2	-76.0*	-14.2	-5.8
COC1=CC(=O)[C@]2(C=C1OC)OC[C@@H]1Oc3c(ccc4c3C=CC(C)(C)O4)C(=O)[C@@H]12	.	.	60.9	69.6*	.
Cn1c(O)c(/C=C/C=Nc2ccccc2)c(=O)n(C)c1=S	64.1*	4.5	0.0	-1.1	1.7
O=C(CCCN1CCC(n2c(=O)[nH]c3ccccc32)CC1)c1ccc(F)cc1	0.0	-5.5	-103.2*	-45.2	-43.7*
CN1C(=O)C(=Cc2ccc(N3CCCCCC3)o2)C(=O)N(C)C1=S	27.1	0.7	?	-7.1	4.2
CN1CCCN(C(=O)COc2cccc(C(F)(F)F)c2)CC1	1.1	-2.4	-88.8*	2.4	-7.3
Cn1ncnc2c(=O)n(C)c(=O)nc1-2	7.0	4.8	-80.9*	-10.3	9.7
SMILES	D1 ag	D1 PAM	DRD3 antagonist	D3 ag	D1 antagonist
COC(=O)C1=C(C(=O)OC)C2OC1c1cc3ccccc3cc12	.	.	-58.0*	-15.8	.
CCOC(=O)[C@]12Cc3cc(OC)ccc3[C@H]1N(C1CCCCC1)C(=O)c1ccccc12	.	.	-63.8*	-5.1	.
O=c1cc(C(F)(F)F)c2cc3c4c(c2o1)CCCN4CCC3	329.5*	-8.0	5.6	0.5	-64.6*
O=[N+]([O-])c1ccc(NCc2ccccc2)c2nonc12	592.8*	-2.5	-4.8	0.4	-59.4*
CC(C)c1ccc(OCC(=O)N2CCN(CCc3ccncc3)CC2)cc1	2.4	-0.4	.	-11.2	-7.5
Nc1c(C(=O)NCCN2CCOCC2)c2nc3ccccc3nc2n1Cc1ccco1	4.3	-2.9	-27.5	7.4	-41.6*
O=c1[nH]c2ccccc2n1C1CCN(C(c2ccccc2OC(F)(F)F)c2nnnn2-c2ccc3c(c2)OCCO3)CC1 (configuration not stated)	.	.	13.3	34.8*	.
CCCCCc1nc2c(c(=O)c3ccccc3n2C)c(=O)n1C1CCCCCC1	190.9*	7.1	-13.4	0.5	-54.9*
CCOC(=O)[C@]12Cc3c(cc(OC)c(OC)c3OC)[C@H]1N(C)C(=O)c1ccccc12	.	.	-62.9*	-3.9	.
CCC(=NCCCN(CC)CC)c1c(O)n(-c2ccccc2)c(=O)[nH]c1=O	1.2	-2.4	-12.5	-4.6	-32.5*

Assay outcomes: PubChem BioAssay, National Center for Advancing Translational Sciences (NCATS)
